Measured values reported in PubChem BioAssay (Tox21).
Inconclusive results are not listed. Active and inactive are the calls of the source. Unless noted, calls follow the shape of the dose curve; as a rule, active = well fitted curve in the direction sought with a large enough effect in the repeat runs; inconclusive = weak or mixed curves; inactive = no such curve, though single readings can be large; an effect the other way counts as inactive or inconclusive.

Key:
[1] = target: Peroxisome proliferator-activated receptor delta (Homo sapiens) (UniProt Q03181); assay: qHTS assay to identify small molecule agonists of the peroxisome proliferator-activated receptor delta (PPARd) signaling pathway (AID 743212; calls by dose curve)
Peroxisome proliferator-activated receptor delta (Homo sapiens), sequence (Q03181 whole entry, looked up): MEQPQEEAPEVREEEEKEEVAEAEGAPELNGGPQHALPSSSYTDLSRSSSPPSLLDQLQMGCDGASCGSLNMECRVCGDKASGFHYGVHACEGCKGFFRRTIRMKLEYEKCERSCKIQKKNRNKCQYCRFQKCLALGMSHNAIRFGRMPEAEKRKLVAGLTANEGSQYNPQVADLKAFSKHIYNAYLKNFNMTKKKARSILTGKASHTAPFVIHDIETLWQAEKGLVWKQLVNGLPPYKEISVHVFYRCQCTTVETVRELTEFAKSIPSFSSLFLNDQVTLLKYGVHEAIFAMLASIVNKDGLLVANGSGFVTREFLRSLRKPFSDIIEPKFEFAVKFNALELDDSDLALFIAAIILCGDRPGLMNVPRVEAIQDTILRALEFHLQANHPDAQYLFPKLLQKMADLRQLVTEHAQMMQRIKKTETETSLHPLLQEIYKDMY
Procedure, shortened: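 Tox21 library screened in GeneBLAzer PPARd UAS-bla HEK293H cells. After compound treatment at 37 C, a FRET-based beta-lactamase substrate was applied for 2 h and fluorescence recorded.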

[2] = qHTS assay to identify small molecule antagonists of the peroxisome proliferator-activated receptor delta (PPARd) signaling pathway - cell viability counter screen (AID 743213); also: nearly all actives have a fitted effect of over 50% in size
Procedure, shortened: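 HEK293H PPARd UAS-bla cells, 5 h pre-incubation, compound + L165041 300 nM final, 17 h 37 C; B/G FRET substrate 2 h RT; then CellTiter-Glo 30 min RT, luminescence.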

[3] = target: Peroxisome proliferator-activated receptor delta (Homo sapiens) (UniProt Q03181); assay: qHTS assay to identify small molecule antagonists of the peroxisome proliferator-activated receptor delta (PPARd) signaling pathway (AID 743215; active = well fitted inhibition curve with a large enough effect in the signal ratio in the repeat runs, not every such curve was filed as active; the % refers to the signal ratio;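 also: cells stimulated with agonist L165041 at 300 nM final during compound exposure; series mostly up to about 62 µM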)
Procedure, shortened: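 Plated HEK293H PPARd-bla cells rested 5 h at 37 C and 5% CO2. Compound, then agonist L165041 at 300 nM final, was added; 17 h at 37 C followed. Substrate loading, 2 h room temperature, fluorescence measured.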

[4] = target: Bile acid receptor (Homo sapiens) (UniProt Q96RI1); assay: qHTS assay to identify small molecule antagonists of the farnesoid-X-receptor (FXR) signaling pathway (AID 743217; active = well fitted inhibition curve with a large enough effect in the signal ratio in the repeat runs, not every such curve was filed as active; the % refers to the signal ratio)
Bile acid receptor (Homo sapiens), sequence (Q96RI1 whole entry, looked up): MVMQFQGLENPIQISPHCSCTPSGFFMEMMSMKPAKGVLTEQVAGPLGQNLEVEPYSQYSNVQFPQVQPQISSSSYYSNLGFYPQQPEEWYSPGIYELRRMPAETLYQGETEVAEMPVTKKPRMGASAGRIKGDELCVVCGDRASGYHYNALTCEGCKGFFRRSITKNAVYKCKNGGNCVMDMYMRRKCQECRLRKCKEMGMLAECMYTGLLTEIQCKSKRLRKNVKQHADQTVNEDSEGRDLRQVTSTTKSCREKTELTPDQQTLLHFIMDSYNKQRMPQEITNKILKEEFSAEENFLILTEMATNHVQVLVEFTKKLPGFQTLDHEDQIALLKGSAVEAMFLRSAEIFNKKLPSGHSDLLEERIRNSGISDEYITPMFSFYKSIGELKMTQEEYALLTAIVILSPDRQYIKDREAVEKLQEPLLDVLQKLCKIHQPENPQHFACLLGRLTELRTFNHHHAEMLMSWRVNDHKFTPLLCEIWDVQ
Procedure, shortened: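 Screen of the Tox21 10K library in quantitative HTS format using FXR-UAS-bla HEK 293T reporter cells. Agonist chenodeoxycholic acid, 50 uM final, added with compounds; 16 h incubation at 37 °C; beta-lactamase FRET fluorescence measured.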

[5] = qHTS assay to identify small molecule agonists of the farnesoid-X-receptor (FXR) signaling pathway - cell viability counter screen (AID 743218); also: nearly all actives have a fitted effect of over 45% in size
Procedure, shortened: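 Viability of FXR-bla HEK 293T cells is measured by ATP-based CellTiter-Glo luminescence following 16 h compound treatment at 37 C and a prior 2 h room-temperature beta-lactamase substrate step.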

[6] = target: Bile acid receptor (Homo sapiens) (UniProt Q96RI1); assay: qHTS assay to identify small molecule agonists of the farnesoid-X-receptor (FXR) signaling pathway (AID 743220; active = well fitted activation curve with a large enough effect in the signal ratio in the repeat runs, not every such curve was filed as active; the % refers to the signal ratio)
Procedure, shortened: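 FXR-UAS-bla HEK 293T cells carrying a UAS-driven beta-lactamase reporter were plated for 5 h at 37C/5% CO2, then exposed to DMSO-dissolved Tox21 10K compounds for 16 h at 37C. A LiveBLAzer B/G FRET substrate was loaded for 2 h at room temperature before fluorescence reading.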

[7] = target: Vitamin D3 receptor (Homo sapiens) (UniProt P11473); assay: qHTS assay to identify small molecule agonists of the vitamin D receptor (VDR) signaling pathway (AID 743222; calls by dose curve)
Vitamin D3 receptor (Homo sapiens), sequence (P11473 whole entry, looked up): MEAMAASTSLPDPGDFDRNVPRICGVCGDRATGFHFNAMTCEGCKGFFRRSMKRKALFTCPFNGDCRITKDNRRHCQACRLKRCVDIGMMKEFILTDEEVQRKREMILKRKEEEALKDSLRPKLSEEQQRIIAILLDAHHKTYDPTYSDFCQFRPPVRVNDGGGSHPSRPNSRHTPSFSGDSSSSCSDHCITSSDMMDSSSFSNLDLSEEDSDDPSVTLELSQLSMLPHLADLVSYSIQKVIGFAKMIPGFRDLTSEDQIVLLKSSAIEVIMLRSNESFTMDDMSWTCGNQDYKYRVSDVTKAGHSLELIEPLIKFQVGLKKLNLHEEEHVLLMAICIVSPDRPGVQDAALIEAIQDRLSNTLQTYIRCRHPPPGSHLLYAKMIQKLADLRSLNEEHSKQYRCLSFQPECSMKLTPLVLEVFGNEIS
Procedure, shortened: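 Fluorescence from cleaved LiveBLAzer B/G FRET substrate served as readout. VDR-bla cells had been treated 16 h at 37C with test compounds in DMSO, following a 4 h settling period, and substrate was loaded for 2 h at RT.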

[8] = target: Vitamin D3 receptor (Homo sapiens) (UniProt P11473); assay: qHTS assay to identify small molecule antagonists of the vitamin D receptor (VDR) signaling pathway (AID 743223; active = well fitted inhibition curve with a large enough effect in the signal ratio in the repeat runs, not every such curve was filed as active; the % refers to the signal ratio)
Procedure, shortened: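 Inhibition of agonist-driven VDR signalling is scored in VDR-bla cells: 3 nM final 1alpha,25-dihydroxyvitamin D3 plus compound, 16 h at 37C, then beta-lactamase detection by FRET substrate fluorescence after 2 h.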

[9] = qHTS assay to identify small molecule agonists of the vitamin D receptor (VDR) signaling pathway - cell viability counter screen (AID 743224); also: series mostly up to about 63 µM; nearly all actives have a fitted effect of over 50% in size
Procedure, shortened: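 Compounds were pin-transferred onto VDR-bla cells plated 4 h earlier; following 16 h incubation at 37C, cell viability was quantified by CellTiter-Glo luminescence after 30 min at room temperature.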

[10] = qHTS assay to identify small molecule antagonists of the farnesoid-X-receptor (FXR) signaling pathway - cell viability counter screen (AID 743221; active = well fitted cell-killing curve with a large enough effect in the repeat runs, not every such curve was filed as active; also: nearly all actives have a fitted effect of over 50% in size)
Procedure, shortened: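 Here viability was scored by luminescence after CellTiter-Glo addition to wells already read for beta-lactamase. Prior treatment: compound plus CDCA (50 uM final), 16 h, 37 C, HEK 293T FXR-bla cells.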
% is scaled to controls: 0 for no effect and ±100 for the full control effect.

CCCCCCCCCCCCCCCC(=O)OC
inactive: outcome [1] | outcome [2] | outcome [3] | outcome [4] | outcome [5] | outcome [6] | outcome [7] | outcome [8] | outcome [9]

COc1cc2nc(N3CCN(C(=O)C4CCCO4)CC3)nc(N)c2cc1OC (configuration not stated)
inactive: outcome [1] | outcome [2] | outcome [3] | outcome [5] | outcome [10]

O=C(O)Cc1c(Cl)ccc(Cl)c1Cl
inactive: outcome [1] | outcome [2] | outcome [3] | outcome [4] | outcome [5] | outcome [6] | outcome [10] | outcome [9]

O=C(O)/C=C(\CC(=O)O)C(=O)O
inactive: outcome [1] | outcome [2] | outcome [3] | outcome [4] | outcome [5] | outcome [6] | outcome [10] | outcome [7] | outcome [8]

O=C(CCBr)N1CCN(C(=O)CCBr)CC1
inactive: outcome [1] | outcome [2] | outcome [3] | outcome [4] | outcome [5] | outcome [6] | outcome [10] | outcome [7] | outcome [8] | outcome [9]

C[C@@H]1CC[C@@]2(OC1)O[C@H]1C[C@H]3[C@@H]4CC[C@H]5C[C@@H](O)CC[C@]5(C)[C@H]4CC(=O)[C@]3(C)[C@H]1[C@@H]2C
inactive: activation [1] 0.168% [at 5.95 µM] | viability change, negative = cytotoxic [2] 11.9% [at 6.26 µM] | ratio activity, negative = inhibition [3] 2.62% [at 6.26 µM] | activity change, negative = inhibition [4] 10.4% [at 5.95 µM] | viability change, negative = cytotoxic [5] 12.5% [at 5.95 µM] | activation [6] 2.31% [at 5.95 µM] | activity change, negative = cytotoxicity [9] 4.49% [at 5.95 µM]

CCCCCCCCCCCBr
inactive: outcome [1] | outcome [2] | outcome [3] | outcome [4] | outcome [5] | outcome [6] | outcome [10] | outcome [7] | outcome [8] | outcome [9]

O=S(=O)(O)c1ccc(Cl)cc1
inactive: outcome [1] | outcome [2] | outcome [3] | outcome [4] | outcome [5] | outcome [6] | outcome [10] | outcome [7] | outcome [8] | outcome [9]

C=C(C)C(=O)OCCOC1CC2CC1C1C=CCC21 (configuration not stated)
inactive: outcome [1] | outcome [2] | outcome [3] | outcome [4] | outcome [5] | outcome [6] | outcome [10] | outcome [7] | outcome [9]

CC/C=C\CCOC(=O)c1ccccc1
inactive: outcome [1] | outcome [2] | outcome [3] | outcome [4] | outcome [5] | outcome [6] | outcome [10] | outcome [8] | outcome [9]

CC(=O)c1ccc(O)c(C(N)=O)c1
inactive: outcome [1] | outcome [2] | outcome [3] | outcome [4] | outcome [6] | outcome [10] | outcome [7]

Cc1cc(C)c(C)c(C)c1
inactive: outcome [1] | outcome [2] | outcome [3] | outcome [4] | outcome [5] | outcome [6] | outcome [10] | outcome [7] | outcome [8] | outcome [9]

CCCCCCCCCCCCCCCC/C=C/C1CC(=O)OC1=O (configuration not stated)
inactive: outcome [1] | outcome [2] | outcome [3] | outcome [4] | outcome [5] | outcome [6] | outcome [7] | outcome [9]

Cc1ccc(O)c([N+](=O)[O-])c1
inactive: outcome [1] | outcome [2] | outcome [3] | outcome [4] | outcome [5] | outcome [6] | outcome [10] | outcome [7] | outcome [8] | outcome [9]

CCCCCCCCC1CO1 (configuration not stated)
inactive: outcome [1] | outcome [2] | outcome [3] | outcome [4] | outcome [5] | outcome [6] | outcome [10] | outcome [7] | outcome [8] | outcome [9]

N=C(N)N
inactive: outcome [1] | outcome [2] | outcome [3] | outcome [5] | outcome [10]

Cc1cc(=O)oc2cc(O[C@@H]3SC[C@@H](O)[C@H](O)[C@H]3O)ccc12
inactive: outcome [1] | outcome [2] | outcome [3] | outcome [4] | outcome [5] | outcome [6] | outcome [10] | outcome [7] | outcome [9]

C[C@H]1COc2c(C3(N)CC3)c(F)cc3c(=O)c(C(=O)O)cn1c23
inactive: outcome [1] | outcome [2] | outcome [3] | outcome [4] | outcome [5] | outcome [6] | outcome [10] | outcome [7] | outcome [8] | outcome [9]

Cc1ccccc1OCC(=O)O
inactive: outcome [1] | outcome [2] | outcome [3] | outcome [5] | outcome [6] | outcome [7] | outcome [9]

CCCc1ncc(C(=O)O)s1
inactive: outcome [1] | outcome [2] | outcome [3] | outcome [4] | outcome [5] | outcome [6] | outcome [10] | outcome [7] | outcome [8] | outcome [9]

C=CC(=O)CC
inactive: outcome [1] | outcome [2] | outcome [3] | outcome [5] | outcome [6] | outcome [10] | outcome [7] | outcome [8] | outcome [9]

Cc1cc(O)c(Cl)cc1C
inactive: outcome [1] | outcome [2] | outcome [3] | outcome [5] | outcome [6] | outcome [10] | outcome [7] | outcome [8] | outcome [9]

BrCCOc1ccccc1
inactive: outcome [1] | outcome [2] | outcome [3] | outcome [4] | outcome [5] | outcome [6] | outcome [10] | outcome [7] | outcome [8] | outcome [9]

O=P(O)(O)C(O)(Cc1cccnc1)P(=O)(O)O
inactive: outcome [1] | outcome [2] | outcome [3] | outcome [4] | outcome [5] | outcome [6] | outcome [10] | outcome [7] | outcome [8] | outcome [9]

COC(=O)c1ccc(NC(C)=O)cc1OC
inactive: outcome [1] | outcome [2] | outcome [3] | outcome [5] | outcome [6] | outcome [10] | outcome [9]
